Hit rate of the full screen: of about 330,000 compounds, about 7,300 (2.2%) were called active. What follows is part of a selection rich in actives, with near analogues and random picks from the rest. Values without a mark were called inactive.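 Rule for the calls: active = inhibition of at least 40%; inactive = the rest.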
Assay: growth inhibition of tim10-1 ts yeast – luminescence, uHTS, primary screen (AID 463190);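 note: mutant grown at 25 °C; 0% = DMSO wells with yeast and 100% = wells holding no yeast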
Conditions: S. cerevisiae tim10-1 ts strain growth, BacTiter-Glo, 24 h; at 20 µM; active compounds read high

Row | Structure (SMILES) | inhibition
1 | O=C(Nc1cccc(F)c1)c1coc(=O)c(Br)c1 | 18.9%
2 | CC(C)C(=O)Nc1ccc2c3c(cccc13)CC2 | -15.9%
3 | CCOC(=O)c1sc(N)c(C#N)c1COC(=O)C1=COCCO1 | 9.07%
4 | CN1C(=O)c2ccc(C(=O)Nc3ccc(Br)cn3)cc2C1=O | 6.17%
5 | O=C(NCCCN1CCOCC1)c1ccc(N2CCCC2)c([N+](=O)[O-])c1 | -9.34%
6 | Cc1cccc(Nc2nc(-c3ccccc3)cs2)n1 | -40.5%
7 | Cc1ccc(S(=O)(=O)n2nc(OC(=O)C(C)(C)C)cc2N)cc1 | 25.5%
8 | COc1ccc(Cn2c(-c3ccc(Cl)cc3)c[n+]3ccccc23)cc1 | 48.6% (active)
9 | CC(C)CC(=O)NC(=S)Nc1cc(C(=O)O)ccc1Cl | -9%
10 | C=CCNC(=S)NNC(=O)COc1c(Cl)cc(Cl)cc1Cl | 37.3%
11 | CCOc1ccc(CCNC(=O)C2=C(C)C(=O)OC23CCC(C)CC3)cc1OCC (centres undefined) | 19.9%
12 | CCC(C(=O)NC1CCCC1)N(C(=O)Cn1nnc(-c2ccc(C)o2)n1)c1ccc(OC)c(OC)c1 (centres undefined) | 18.2%
13 | Nc1ccc(-c2nnc(-c3ccc(-c4ccccc4)cc3)o2)cc1 | 45.9% (active)
14 | COc1cc(NS(=O)(=O)c2ccc3ccccc3c2)c2ncccc2c1 | 40.5% (active)
15 | COc1ccc(-c2onc(C)c2-c2ccc3c(c2)OCCO3)c(O)c1 | 22.7%
16 | O=C1c2ccccc2C(=O)c2c1cccc2N1CCN(C/C=C/c2ccccc2)CC1 | 23.3%
17 | O=C(Oc1ccc(-c2nc(-c3ccccn3)no2)cc1)c1ccccc1 | 51.2% (active)
18 | CCOC(=O)c1sc(=NC(=O)/C=C/c2cccs2)n(C)c1C | 9.93%
19 | CCc1noc(C)c1C(=O)Nc1nc2ccc(OC)cc2s1 | 26.7%
20 | CCOC12CC(C)(C)CC(C)(CC3=C1C(=O)CC(C)(C)C3)C2 (centres undefined) | 17.6%
21 | COc1ccc(NC(=O)CNC(=O)Cc2ccccc2)cc1OC | -6.35%
22 | CCCCN=C1C([N+](=O)[O-])=CC=C2C1=NC1(CCCCC1)N2O | 9%
23 | O=C(COC(=O)c1ccc(F)cc1)NCCCc1ccccc1 | 24.1%
24 | CCOCCn1c(-c2ccccc2)nc2ccccc21 | -13.4%

Row | Structure (SMILES) | inhibition
25 | CC(=O)c1cc(CN2CCC(n3nccc3NC(=O)c3ccccc3Cl)CC2)cs1 | -3.89%
26 | COc1ccc(C(=O)Nc2ccccc2C(=O)N/N=C/c2ccccc2OC)cc1 | 66.7% (active)
27 | CCOC(=O)CSc1nc2c(c(=O)n(C)c(=O)n2C)n1Cc1ccccc1F | 10.3%
28 | Cn1nc(C(F)(F)F)c(C(=O)Nc2cccc(C(F)(F)F)c2)c1SCc1ccc(Cl)cc1 | 36%
29 | CCC(C)N(C)C1CCN(C(=S)Nc2ccc(OC)cc2)CC1 (centres undefined) | 2.23%
30 | COC(=O)c1c(NC(=O)C(=O)N2CCCCC2)sc2c1CC(C)(C)OC2 | 8.07%
31 | CCOC(=O)c1ccccc1CN1C(=O)c2ccccc2S1(=O)=O | 43.5% (active)
32 | Cc1cccc(NC(=S)N2CCCC(c3nc4ccccc4[nH]3)C2)c1 (centres undefined) | 0.466%
33 | COc1ccc(-c2nc3ccccc3c(=O)n2CCc2ccc(O)cc2)cc1 | 25.8%
34 | CC(Nc1nc(C(F)(F)F)nc2ccccc12)c1cccs1 (centres undefined) | 42.6% (active)
35 | Cc1cc(N=Nc2ccc3ccccc3c2)ccc1O | 57.7% (active)
36 | O=C(C1CCCN(S(=O)(=O)c2ccccc2)C1)N1CCN(c2ccc(F)cc2)CC1 (centres undefined) | 17.6%
37 | CC1=C(C(N)=O)C(c2ccc3c(c2)OCO3)n2nc(-c3cccc(C)c3)nc2N1 (centres undefined) | 0.453%
38 | COc1ccc(-n2nc(C(=O)NCC(=O)N3CCN(c4ccccc4OC)CC3)c3ccccc3c2=O)c(OC)c1 | 1.49%
39 | O=c1cnnc(Nc2ccccc2F)[nH]1 | -10.8%
40 | O=C(NNc1c2ccccc2nc2ccccc12)c1cc2ccccc2cc1O | 48.9% (active)
41 | Cc1nc2ccccn2c1C(=O)NN=C1CCN(C)CC1 | 1.25%
42 | O=C(CCl)Nc1cccc(CP(=O)(c2ccccc2)c2ccccc2)c1 | 9.52%
43 | CCOc1ccccc1N(CC(=O)NC1CCCCC1)C(=O)CCCC(=O)Nc1ccccn1 | 10.6%
44 | Cc1nc(-c2ccc(Cl)cc2)sc1C(=O)NN | -3.83%
45 | CCOc1ccc(C(=O)NC2CCN(C(=O)Nc3ccccc3OC)CC2)cc1 | 6.63%
46 | CC(NC(=O)CN(C)S(=O)(=O)c1ccc(F)cc1)C1CC2CCC1C2 (centres undefined) | 25.6%
47 | O=[N+]([O-])c1ccc2oc(-c3cccc(O)c3)nc2c1 | 45.7% (active)
48 | Cc1c2cnn(CC(=O)NCCCN3CC(C)CC(C)C3)c(=O)c2c(C)n1Cc1ccc(Cl)cc1 (centres undefined) | -4.29%

Row | Structure (SMILES) | inhibition
49 | O=C(CSc1cccc2cccnc12)N/N=C/c1cccnc1 | 51.7% (active)
50 | CCOC(=O)C1=C(C)NC(C)=C(C(=O)OCC)C1C1=COCCO1 | 4.91%
51 | N/C(=N\OC(=O)c1ccc([N+](=O)[O-])cc1)c1ccccn1 | 37.6%
52 | COC(=O)c1cc2c(N)c(C(=O)c3ccc(Cl)cc3)sc2nc1C(OC)OC | 10.6%
53 | Nc1c(N(CCO)C(=O)C2CCCCC2)c(=O)[nH]c(=O)n1Cc1ccccc1 | 15.1%
54 | CN(NS(=O)(=O)c1cccs1)c1ncc(C(F)(F)F)cc1Cl | 15.9%
55 | Cc1ccc(CC(=O)Nc2cccc(C#N)c2)cc1 | 22.1%
56 | COc1ccc(C(C[N+](=O)[O-])n2nc(C)cc2C)cc1 (centres undefined) | 43.3% (active)
57 | Cc1ccc(NS(=O)(=O)c2ccc(C(=O)NCCCN3CCOCC3)cc2)cc1 | -36%
58 | COc1ccc(-c2cn[nH]c2-c2ccc(OC)cc2)cc1 | 38.8%
59 | O=C(OCC(=O)N1CCc2ccccc21)C1CCCN1S(=O)(=O)c1ccc(Cl)cc1 (centres undefined) | -10.6%
60 | O=C1C(Cc2ccc(O)cc2)NC(=S)N1Cc1ccccc1 (centres undefined) | -2.4%
61 | COc1ccc(N(C)C(=O)C2CCN(S(=O)(=O)c3cccc4nsnc34)CC2)cc1 | 6.33%
62 | Cn1ncc(Br)c1C(=O)NCc1cccs1 | 1.74%
63 | Cc1ccc(/C=N/NC(=O)c2cc3ccccc3cc2O)o1 | 15.5%
64 | COC(=O)c1sccc1NC(=O)COc1ccc(Cl)cc1 | 7.8%
65 | COC(=O)c1ccccc1NS(=O)(=O)c1ccc2[nH]c(=O)[nH]c2c1 | 5.53%
66 | O=C(CSc1nnc(CN2CCCC2)n1-c1ccc(F)cc1)c1ccc2c(c1)OCO2 | 14.8%
67 | COc1cccc(C(=O)NNC(=O)c2cccc(F)c2)c1 | -28.3%
68 | Cc1ccc(/C(N)=N/OC(=O)COc2ccc(Cl)c(C)c2)cc1 | 41.2% (active)
69 | CCOC(=O)C(=Cc1ccccc1OC)C(=O)OCC | 49.6% (active)
70 | O=c1nc(N/N=C/c2ccco2)cn[nH]1 | 17.8%
71 | CCn1c(-c2cc(OC)ccc2OC)csc1=Nc1c(C)n(C)n(-c2ccccc2)c1=O | 22.1%
72 | O=C(NCc1ccccc1Cl)C1CCCO1 (centres undefined) | 0.911%

Row | Structure (SMILES) | inhibition
73 | COc1ccc(CCC(=O)c2ccc(OC)cc2)cc1 | 5.98%
74 | COc1ccc(/C=N/N=C2/C(=O)Nc3ccccc32)cc1O | 9.34%
75 | S=c1[nH]nc(-c2ccncc2)n1/N=C/c1ccccc1Cl | 13.5%
76 | Cc1nc(-c2ccc(Cl)cc2)sc1C(=O)CBr | 50.9% (active)
77 | COc1ccc([N+](=O)[O-])cc1NC(=O)CCc1ccccc1 | 27.1%
78 | OC(COCCC12CC3CC(CC(C3)C1)C2)CN1CCCCC1 (centres undefined) | 4.4%
79 | Cc1ccc(C2=NN(C(=O)COc3ncnc4ccccc34)C(c3ccco3)C2)cc1 (centres undefined) | -2.47%
80 | O=S(=O)(c1ccc(-c2ccno2)s1)N1CCCCC1 | 9.27%
81 | O=c1c(Cl)c(NCc2ccc(F)cc2Cl)cnn1C12CC3CC(CC(C3)C1)C2 | 43.1% (active)
82 | CN(C)CCCN(C(=O)c1ccc(S(=O)(=O)N2CCCCCC2)cc1)c1nc2ccc(Br)cc2s1 | 26.2%
83 | CCCCSc1[nH]c(=O)c(C(=O)OCC)cc1C#N | -14.3%
84 | CN[C@H](C(=O)NC[C@H]1O[C@@H](n2cnc3c(N)ncnc32)[C@H](O)[C@@H]1O)[C@@H](C)OCc1ccccc1 | 0.16%
85 | CSc1ccc(S(=O)(=O)NCc2ccc(Cl)cc2)cc1 | 44.8% (active)
86 | O=C(C(=O)N1CCc2ccccc2C1)c1c[nH]c2ccccc12 | 40.7% (active)
87 | CCOC(=O)Cc1csc(NC(=O)CSc2ccc(Br)cc2)n1 | 46.9% (active)
88 | COC(=O)N/N=C/c1ccc(/C=N/NC(=O)OC)cc1 | 7.21%
89 | O=C(N/N=C/c1ccc(OCC2COCCO2)cc1)c1ccc(Br)cc1 (centres undefined) | -0.668%
90 | CN(Cc1cccs1)C(=O)CN1C(=O)c2ccccc2S1(=O)=O | -8.18%
91 | O=C(OCC(=O)N1CCCC1=O)c1cc(S(=O)(=O)N2CCOCC2)ccc1Cl | -17.2%
92 | Cc1ccc(SC(C)C(=O)NCc2ccc(F)cc2)cc1 (centres undefined) | 9.06%
93 | O=C(CSc1nnc(Cn2cnc3ccccc32)o1)c1ccccc1 | 24.1%
94 | CCOC(=O)COn1c(=O)c(-c2ccc(OCC)cc2)[n+]([O-])c2ccccc21 | 31.6%
